Test results published in PubChem BioAssay AID1508600 (Functional Genomics Laboratory (NCATS/FGL), 2020).
Out of some 53,000 sequences screened, about 3,700 (7%) were called active.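 How the source made its calls: active means gene knockdowns whose robust z-score for IL-1 alpha signal is at least 2 or at most -2, so actives lie on both sides; inactive means the rest.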 Shown is part of a subset that was picked to be rich in actives.

experiment: Components of the Cytosolic LPS Sensing Pathway: Gene Identification via Genome-wide siRNA Screen; settings: RAW264.7 macrophages, IL-1a HTRF, actives lie on both sides, screened at 100 nM (by protocol), cells primed 5 h with Pam3CSK4 first;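 further: robust z of the log signal after scaling to non-targeting control siRNA wells of the plate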
Procedure, shortened: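 Read-out: IL-1a HTRF on supernatant, divided by plate negative-control median ×100, log-transformed and converted to robust z-score. Cells were RAW264.7 given 100 nM siRNA, Pam3CSK4-primed 5 hours, then LipidA-transfected 24 hour.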

Sequence | z-score
GGAGCAAAAUUCACAGUCUTT against Bcl7a | -0.25 (inactive)
GCGUAGGUUACGUUCAAGGTT against Ermard | 2.74 (active)
GCCUAUCGUCCAGAUUAUCTT against Senp1 | 0.919 (inactive)
CGGUUAAAAGCCCUCAGCATT against Olfr592 | -1.41 (inactive)
CCGAACAGAGGAAGAAGGCTT against Olfr816 | 0.281 (inactive)
GGUUGAUAAAGGAGCCAUCTT against Mcts1 | 1.02 (inactive)
GCUCAACAAGGAUACGGUGTT against Tnfrsf11a | 0.704 (inactive)
GCUGUUAAGUAAUGACAGATT against Chst7 | 1.54 (inactive)
GGAUCUAUAUCCAGUAGAGTT against Mief2 | 3.38 (active)
GGAAACGUAUGAACAAUAATT against Sema4f | 0.896 (inactive)
GCAUUCAUCAGGGUUGAUUTT against Wdr20 | -2.43 (active)
UGCGGUUGAAUUCUCCCAUTT against Fbll1 | -0.525 (inactive)
GGUGGGCUACGAACUAAAGTT against Prpf31 | 0.664 (inactive)
GGCACAUAGCCAUACCAGATT against Fbxw17 | 0.0511 (inactive)
GGAGGAAGACAUUGUGUGUTT against Tnfrsf11b | -0.309 (inactive)
GCUUACAUCCAAGCCGUCUTT against Prss41 | 0.283 (inactive)
GGUGAUGUAUUAUUAUCCATT against Defb12 | 0.277 (inactive)
GGAUUAGGAUCAGCAGGAUTT against Accs | 1.01 (inactive)
GGGCUUUAUUCAUCCACUCTT against 1700067P10Rik | 1.52 (inactive)
GCUUAAUCCUUAGUCAGCATT against F2rl2 | -0.591 (inactive)
GGUCUAUGCGAUGCUAUACTT against Sarm1 | -0.508 (inactive)
CCGUCUUUGUGCUAUGCUGTT against Sstr4 | 1.56 (inactive)
GGAGAUGAUUUCCUACUUCTT against Rasgrp2 | 3.47 (active)

Sequence | z-score
GGUACGGUAUGGAGAUCGGTT against Atpaf2 | 0.593 (inactive)
GCUACUAUGUGCCUGUGACTT against Oc90 | -2.21 (active)
CCACCCACUAAACCUAAAUTT against Pcolce | 0.136 (inactive)
CCCACUUUGAGGAAAGCUATT against Itprip | -2.46 (active)
CCAGACAUGAAACUUGUAUTT against Mms19 | -0.165 (inactive)
GGGAGAGAUCCUCAACAGGTT against Cdk5rap1 | -0.581 (inactive)
GCAUACGAUAUCACCAUAUTT against Dsg1a | 0.173 (inactive)
GGCCAUCAUAUCACCAUUUTT against Rcsd1 | 1.6 (inactive)
CGGCUGUGUGCAUUUAAAGTT against Bmpr2 | 0.616 (inactive)
GCCAAAUGAACUAGCAAUATT against Golm1 | 0.0585 (inactive)
CGUGGCUCACAAUAAAUGCTT against Cfd | 0.385 (inactive)
GGAUUUUAAACCUUAAGGUTT against Ssty1 | 0.49 (inactive)
GGAAAUCACGACCAUGGCGTT against Gtf2b | 0.0198 (inactive)
GCCACGGGUAUAUCUAUAGTT against Tigd4 | -0.296 (inactive)
GGAAGUGUGAACUUCAUCATT against Zdhhc6 | 2.78 (active)
CCUGCUAAGAGAGUACUAUTT against Pglyrp2 | 1.51 (inactive)
GGAUCUCGAGUCUCAUCUCTT against Ccdc166 | 0.851 (inactive)
CCAUGUCAAUAUAGCUGUCTT against Igfbpl1 | 2.25 (active)
GGUAGAGAGACUGUAAUUATT against Ppp2r1b | -0.598 (inactive)
GGUGACAGAGAUUUUCGAATT against Tbc1d22a | 0.931 (inactive)
CCCGGAGAGUCAUUUGUGUTT against Cpsf4 | 0.435 (inactive)
GGAGGGUGAUCUCAUUGAATT against Prkd1 | 0.479 (inactive)
GGCUGUGAUUGGCAAUCUATT against 6430548M08Rik | -3.04 (active)

Sequence | z-score
GGCUACAAGUGGGAAUUCATT against Cmtm2b | 1.61 (inactive)
GCCCUGAGACCACGAUAUUTT against AF067063 | 1.48 (inactive)
GCAGGUCUAAUAAUGGUCATT against Syt12 | -0.536 (inactive)
GGUCAAUUCUUUGUGAUGATT against Usf1 | -0.609 (inactive)
CCCACCUUCCAAAAGGAUCTT against 5031434C07Rik | -0.882 (inactive)
CCUGGCAUAAGUGGUUUUATT against Zfp82 | 1.13 (inactive)
CGUGCUGGUAACGGAAUUGTT against Ptger2 | 2.29 (active)
GGAGGAGAAGAAGAAGGCCTT against Unc119b | 0.28 (inactive)
CCACAAAGGAAUUCAUGAGTT against Dhx16 | -1.41 (inactive)
GGUAUUUGCUGAACUGUUUTT against Ckmt1 | -0.931 (inactive)
GCGGUUUGUCUUCAACAAGTT against Il1b | 0.22 (inactive)
GGAACUCACACAGAACCAATT against Bloc1s6 | 6.84 (active)
GUGUGCUAUGAGCAAUGCCTT against Sprr2a1 | -1.34 (inactive)
CCCUCAUUUACUCUAGUAATT against Defb12 | 0.714 (inactive)
CGAUUUUCACCAAUUGUGGTT against Diaph2 | -2.03 (active)
GGCUUCUGUUUUUAUUUGUTT against Zbtb7c | 1.07 (inactive)
CCAUGGUCAUCCCGAUGUUTT against Olfr1454 | 0.171 (inactive)
CGGAAUGAUCACGACCGAUTT against Nsrp1 | 0.133 (inactive)
GCUUGGUCAUUUUAAUAGGTT against Zscan29 | -0.527 (inactive)
UCUUUGGCAACACUACCAUTT against Olfr1386 | 0.366 (inactive)
GGGACAAUGAAUGUGAUCUTT against Adam39 | -2.81 (active)
CGUUGUGAGGUUAUACGACTT against Tbc1d20 | -0.862 (inactive)
GGAUUUUCCAGGCAUGAGGTT against Ehd3 | -2.24 (active)
